Measurements reported in PubChem BioAssay.
Active and inactive are the calls of the source.

How the values were obtained:
[1] = adipocyte viability effects, profiling panel, cell-based, 3T3-L1 adipocytes, calcein-AM fluorescence, 48 h, basal (AID 1163); settings: 3T3-L1 adipocytes viability, higher = more signal
[2] = HepG2 cell viability effects, profiling panel, calcein-AM fluorescence, 48 h, basal (AID 1164); settings: higher = more signal
[3] = MM1S cell viability effects, profiling panel, calcein-AM fluorescence, 48 h, basal (AID 1165); settings: higher = more signal;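 also: viability of MM1S multiple myeloma cells under basal unstimulated conditions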
[4] = basal RPMI8226 viability, no added stimulus, profiling panel, cell-based, calcein-AM fluorescence, 48 h, PK04 Diversity Set (AID 1166); settings: RPMI8226 myeloma viability, higher = more signal;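 also: cells grown under basal conditions without added stimulus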
[5] = basal HepG2 mitochondrial membrane potential changes, profiling panel, cell-based, JC-1 fluorescence, 24 h, 100 nL compound (AID 1167); settings: higher = more signal
[6] = basal 3T3-L1 adipocyte mitochondrial potential changes, profiling panel, cell-based, JC-1 fluorescence, 3T3-L1 adipocytes, 24 h, 100 nL compound (AID 1168); settings: JC-1 mitochondrial fluorescence, higher = more signal, called active from +8 up or from −8 down
[7] = basal RPMI8226 mitochondrial membrane potential changes, profiling panel, cell-based, JC-1 fluorescence, 24 h, 100 nL compound (AID 1169); settings: RPMI8226 myeloma, JC-1 mitochondrial potential fluorescence, higher = more signal
[8] = basal MM1S mitochondrial membrane potential changes, profiling panel, cell-based, JC-1 fluorescence, 24 h, 100 nL compound (AID 1170); settings: higher = more signal
[9] = A549 lung cancer cell viability effects, profiling panel, resazurin fluorescence, 24 h, PK04 Diversity Set (AID 1171); settings: higher = more signal, called active from +8 up or from −8 down
[10] = HepG2 liver cancer cell viability effects, profiling panel, resazurin fluorescence, 24 h, PK04 Diversity Set (AID 1172); settings: higher = more signal
[11] = basal S. cerevisiae growth modulation, no modifier, primary screen, OD600, strain BY4716, 24 h, basal condition (AID 1173); settings: OD600, 24 h, higher = more signal, called active from +8 up or from −8 down
[12] = MM1S myeloma cell viability, profiling panel, resazurin fluorescence, basal, 24 h, PK04 Diversity Set (AID 1174); settings: higher = more signal, called active from +8 up or from −8 down;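 also: MM1S multiple myeloma cell line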
[13] = molecular target: Dihydroorotate dehydrogenase (quinone), mitochondrial (Plasmodium falciparum (isolate 3D7)) (UniProt Q08210); assay: PfDHODH enzyme inhibitors, primary screen, biochemical, C-terminal His tag, absorbance 600 nm (AID 1175); settings: DCIP absorbance 600 nm, higher = more signal, called active from +8 up or from −8 down;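 also: recombinant parasite enzyme with a five histidine tag at its C terminus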
Sequence of Dihydroorotate dehydrogenase (quinone), mitochondrial (Plasmodium falciparum (isolate 3D7)) (Q08210 whole entry, looked up): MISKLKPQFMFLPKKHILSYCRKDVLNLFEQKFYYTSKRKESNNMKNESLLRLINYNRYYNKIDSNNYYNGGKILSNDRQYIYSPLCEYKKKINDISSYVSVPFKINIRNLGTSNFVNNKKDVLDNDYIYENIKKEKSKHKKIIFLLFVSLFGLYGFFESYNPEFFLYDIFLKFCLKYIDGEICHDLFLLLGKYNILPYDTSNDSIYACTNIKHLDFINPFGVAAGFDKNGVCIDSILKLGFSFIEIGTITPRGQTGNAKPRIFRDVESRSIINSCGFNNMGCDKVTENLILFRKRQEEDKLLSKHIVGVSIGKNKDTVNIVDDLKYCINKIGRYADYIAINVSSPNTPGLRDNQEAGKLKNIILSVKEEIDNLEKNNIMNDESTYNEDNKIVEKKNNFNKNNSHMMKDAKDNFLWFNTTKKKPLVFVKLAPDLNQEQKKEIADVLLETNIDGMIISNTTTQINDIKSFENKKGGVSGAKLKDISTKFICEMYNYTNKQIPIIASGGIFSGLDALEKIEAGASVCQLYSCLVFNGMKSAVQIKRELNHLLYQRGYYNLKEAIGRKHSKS

[14] = S. cerevisiae RM11-1a growth modifiers, primary screen, strain RM11-1a, OD600, basal, 24 h (AID 1177); settings: OD600, 24 h, higher = more signal, called active from +8 up or from −8 down;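 also: cultures grown under basal conditions with no added stressor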
[15] = E. coli acrAB mutant growth effects, primary screen, E. coli filamentation inducers, strain DRC39, OD650, 24 h (AID 1178); settings: higher = more signal, called active from +8 up or from −8 down;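 also: growth measured as culture turbidity by optical density at 650 nm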
[16] = E. coli acrAB mutant growth effects, primary screen, E. coli filamentation inducers, strain DRC39, OD650, 48 h (AID 1179);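 also: screen aims at cell division blockers that make cells filament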; settings: E. coli DRC39 delta-acrAB growth, higher = more signal, called active from +8 up or from −8 down
[17] = RPMI8226 myeloma cell viability, profiling panel, resazurin fluorescence, basal, 24 h, PK04 Diversity Set (AID 1180); settings: higher = more signal;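 also: RPMI8826 multiple myeloma cell line at 5000 cells per well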
[18] = molecular target: E3 ubiquitin-protein ligase XIAP (Homo sapiens) (UniProt P98170); assay: XIAP binders, primary screen, biophysical, small-molecule microarray, fluorescence 635 nm (AID 1181); settings: small-molecule microarray binding, higher = more signal;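 also: score merges 667 nm emission and signal to noise over triplicate slides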
Sequence of E3 ubiquitin-protein ligase XIAP (Homo sapiens) (P98170 whole entry, looked up): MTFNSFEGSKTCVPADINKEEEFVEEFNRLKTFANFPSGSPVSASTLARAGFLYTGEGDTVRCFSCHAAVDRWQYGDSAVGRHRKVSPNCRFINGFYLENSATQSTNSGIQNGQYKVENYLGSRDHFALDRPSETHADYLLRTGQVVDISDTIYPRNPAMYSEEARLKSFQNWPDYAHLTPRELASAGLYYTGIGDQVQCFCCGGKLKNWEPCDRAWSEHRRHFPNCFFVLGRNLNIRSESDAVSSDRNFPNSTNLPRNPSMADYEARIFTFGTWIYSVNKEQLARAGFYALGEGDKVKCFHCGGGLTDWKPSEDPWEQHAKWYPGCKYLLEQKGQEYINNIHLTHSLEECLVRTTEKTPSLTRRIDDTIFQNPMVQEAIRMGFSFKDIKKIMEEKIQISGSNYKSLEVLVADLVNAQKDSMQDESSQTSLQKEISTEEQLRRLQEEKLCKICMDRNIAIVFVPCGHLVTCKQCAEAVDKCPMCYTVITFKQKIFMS

[19] = tested on: XIP peptide (Xip251-270) binding; assay: small-molecule binders of XIP peptide, primary screen, biochemical, small-molecule microarray, fluorescence 635/667 nm, 0.1 µg/mL protein (AID 1182); settings: fluorescent protein binding, 635 nm, higher = more signal, called active from +8 up or from −8 down
XIP peptide (Xip251-270) = assay: small-molecule binders of XIP peptide, primary screen, biochemical, small-molecule microarray, fluorescence 635/667 nm, 0.5 µg/mL protein (AID 1183); settings: small-molecule microarray binding, fluorescence 635 nm; higher = more signal

| Structure (SMILES) | z-score [1] | z-score [2] | z-score [3] | z-score [4] | z-score [5] | z-score [6] | z-score [7] | z-score [8] | z-score [9] | z-score [10] | z-score [11] | z-score [12] | composite z-score [13] | z-score [14] | z-score [15] | z-score [16] | z-score [17] | composite z-score [18] | composite z-score [19] | composite z-score (XIP peptide (Xip251-270)) |
| --- | --- | --- | --- | --- | --- | --- | --- | --- | --- | --- | --- | --- | --- | --- | --- | --- | --- | --- | --- | --- |
| COCCOC(=O)N1C(=O)[C@@]2(c3cc(C#CC4(O)CCCCCC4)ccc31)[C@H](C(=O)NC[C@H](O)c1ccccc1)[C@H]1C(=O)O[C@H](c3ccccc3)[C@H](c3ccccc3)N1[C@@H]2c1ccccc1OCCO | 1.76 | -1.41 | -3.26 | -3.76 | -1.3 | 0.951 (inactive) | -0.939 | -1.75 | -0.0869 (inactive) | -0.0252 | 1.26 (inactive) | -1.35 (inactive) | 0.811 (inactive) | 3.05 (inactive) | 0.634 (inactive) | 1.05 (inactive) | -1.93 | -0.105 | 0.551 (inactive) | 0.751 |
| CC(C)[C@@H](C(=O)O)n1cc(-c2ccccn2)nn1 | 1.05 | 0.106 | -0.0169 | 0.516 | 0.422 | 0.592 (inactive) | -0.276 | 0.414 | 0.756 (inactive) | 0.735 | -1.37 (inactive) | 1.11 (inactive) | -0.206 (inactive) | -0.52 (inactive) | 1.87 (inactive) | 1.17 (inactive) | 0.386 | -0.0597 | 0.353 (inactive) | -0.548 |
| CO[C@H]1O[C@H](CO)[C@@H](OC(=O)Nc2ccccc2)[C@H](OC(=O)Nc2ccccc2-c2ccccc2)[C@@H]1OC(=O)Nc1ccccc1-c1ccccc1 | 0.195 | -1.35 | -1.09 | -1.33 | -0.629 | 2.01 (inactive) | -0.947 | 0.15 | -2.22 (inactive) | -0.342 | -0.954 (inactive) | -1.15 (inactive) | -1.33 (inactive) | 2.16 (inactive) | -0.233 (inactive) | -0.3 (inactive) | -0.447 | -0.0988 | 1.7 (inactive) | 0.868 |
| COCCOC(=O)N1C(=O)[C@@]2(c3ccccc31)[C@H](C(=O)Nc1nc3ccccc3s1)[C@H]1C(=O)O[C@H](c3ccccc3)[C@H](c3ccccc3)N1[C@@H]2c1ccc(O)cc1 | 0.471 | -1.49 | -3.26 | -3.76 | -3.44 | 1.01 (inactive) | -1.05 | -1.87 | 0.35 (inactive) | 0.148 | 2.4 (inactive) | -1.22 (inactive) | -2.63 (inactive) | 4.4 (inactive) | 1.23 (inactive) | 1.84 (inactive) | -0.898 | -0.0025 | 1.03 (inactive) | 0.748 |
